From PubChem BioAssay AID1619 (SRMLSC, 2009)
The campaign covered roughly 220,000 compounds. About 830 (0.38%) were called active.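 The calls were made as follows: active = compound inhibiting the enzyme by more than half at any dose during confirmatory dose-response retesting; inconclusive = strong single-dose inhibitors picked by rank but not retested; inactive = the rest.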 Only a sample is shown. Results with a measured potency or affinity are listed apart.

Molecular target: Leucine aminopeptidase (Plasmodium falciparum (isolate 3D7)) (UniProt Q8IL11)
Sequence (Q8IL11 whole entry, looked up): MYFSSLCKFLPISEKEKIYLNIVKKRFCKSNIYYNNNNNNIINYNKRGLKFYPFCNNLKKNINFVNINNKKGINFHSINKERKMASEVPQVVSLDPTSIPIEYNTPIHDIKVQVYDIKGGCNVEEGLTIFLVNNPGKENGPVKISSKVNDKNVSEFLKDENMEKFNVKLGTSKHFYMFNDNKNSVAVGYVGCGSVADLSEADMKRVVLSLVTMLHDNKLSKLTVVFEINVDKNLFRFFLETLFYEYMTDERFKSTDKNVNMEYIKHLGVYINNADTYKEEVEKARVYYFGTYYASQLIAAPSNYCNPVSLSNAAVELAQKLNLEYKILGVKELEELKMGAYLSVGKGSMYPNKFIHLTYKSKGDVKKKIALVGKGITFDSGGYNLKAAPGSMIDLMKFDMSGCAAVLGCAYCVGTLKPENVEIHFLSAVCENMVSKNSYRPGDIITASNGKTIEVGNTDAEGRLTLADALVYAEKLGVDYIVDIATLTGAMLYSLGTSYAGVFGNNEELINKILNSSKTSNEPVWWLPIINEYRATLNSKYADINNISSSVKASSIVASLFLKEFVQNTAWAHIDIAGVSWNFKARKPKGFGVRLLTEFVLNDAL
Experiment: P. falciparum M17LAP inhibitors, primary screen, biochemical, fluorogenic H-Leu-NHMec substrate, 1536-well (AID 1619);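 also: plate controls were full reaction with DMSO carrier for no effect and no enzyme background for full effect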
Conditions: recombinant M17LAP, H-Leu-NHMec fluorogenic kinetic assay; at 30 µM; stronger effect = higher value

inhibition, inactive:
COc1ccc(NC(=S)N(CCN2CCOCC2)Cc2cc3cc4c(cc3[nH]c2=O)OCCO4)cc1 10.8%
Cc1nnc(SCC(=O)NC(=O)NCc2ccco2)s1 -1.14%
Cc1ccccc1Nc1nnc(SCC(=O)NCc2ccco2)s1 45.1%
CCOc1ccc(S(=O)(=O)c2c(C(=O)c3ccccc3)cnc3cc4c(cc23)OCCO4)cc1 1.82%
O=C(CCS(=O)(=O)Cc1ccccc1F)N1CCc2ccccc2C1 6.01%
COc1ccccc1N1CCN(c2ccc(N3C(=O)CCC3=O)cc2[N+](=O)[O-])CC1 -4.52%
COc1ccc(OCC#CCN2CC(C)OC(C)C2)cc1 (stereo unspecified) -3.27%
O=C(N/N=C/c1ccc(-c2ccc([N+](=O)[O-])cc2)o1)c1cccnc1 4.87%
O=C(N/N=C\c1ccc(-c2ccc([N+](=O)[O-])cc2)o1)C1COc2ccccc2O1 (stereo unspecified) 1.94%
CC(C)(C)c1ccc2c(c1)OC(C(=O)N/N=C\c1ccc(-c3cccc(C(=O)O)c3)o1)CO2 (stereo unspecified) 7.12%
Nc1nonc1C(=O)N/N=C/c1ccc(-c2cccc(C(=O)O)c2)o1 30.2%
CCOP(C)(=O)C1(C(=O)OCc2ccccc2)CC1 (stereo unspecified) -6.01%
COc1cccc(CNc2ccc([N+](=O)[O-])cc2C)c1 6.82%
CC(C)CN1C(=O)/C(=C/c2cccs2)NC1=S 35.9%
O=C1/C(=C/c2ccc(N3CCCC3)cc2)NC(=S)N1C1CC1 -10.7%
O=C(CC1C(=O)NCCN1C(=O)c1ccc(F)cc1)OCc1ccccc1 (stereo unspecified) -6.93%
Cc1ccc(CNC(=O)CN2CCCC(C)C2)cc1 (stereo unspecified) 8.72%
Cc1[nH]nc2c1C(c1ccoc1)C(C#N)=C(N)O2 (stereo unspecified) 21.9%
COc1cc(-c2[nH]nc3c2C(c2ccoc2)C(C#N)=C(N)O3)cc(OC)c1OC (stereo unspecified) 24%
COc1cccc(-c2[nH]nc3c2C(c2ccsc2)C(C#N)=C(N)O3)c1 (stereo unspecified) 35.3%
COc1ccc(-c2[nH]nc3c2C(c2ccoc2)C(C#N)=C(N)O3)cc1 (stereo unspecified) 27.9%
O=C(Nc1nnc(-c2ccccn2)o1)c1ccc(Br)cc1 8.43%
COCC(C)NC(=O)c1cc2cccc([N+](=O)[O-])c2[nH]1 (stereo unspecified) 11.6%
NC(=O)N[C@@H](Cc1c[nH]c2ccccc12)C(=O)OCC(=O)N1CCCCC1 -0.49%
O=C(O/N=C(\c1ccccc1)c1ccncc1)c1ccccc1Cl 3.91%
CC(C)Cn1c2ccccc2c2cc(C(=O)O)ccc21 1.66%
COc1ccc(-c2csc(N)n2)cc1 -1.01%
COc1ccc(-c2nc(N)n[nH]2)cc1 2.51%
Cc1ccc(S(=O)(=O)/N=C(\c2ccccc2)N(C)S(=O)(=O)c2ccc(C)cc2)cc1 -10.3%
Cc1cccc(NC(=O)C2CCN(c3nc(C)cc(C)n3)CC2)c1 35.1%
Cc1cc(C)cc(NC(=O)C2CCCN(c3nc(C)cc(C)n3)C2)c1 (stereo unspecified) -13.6%
Cc1cc(C(F)(F)F)nn1CC(=O)NNC(=S)Nc1cccc(Cl)c1 9.62%
CC1CCC/C(=N\NC(=S)NCc2ccccc2)C1 (stereo unspecified) 9.29%
CCCCOc1ncnc2c1[nH]c1ccc(OC)cc12 -0.91%
COCCOc1cc2ncnc(N3CCC(C(=O)O)CC3)c2cc1OCCOC 5.32%
Cc1cc(/C=C(/C#N)c2nc3ccccc3[nH]2)c(C)n1-c1ccccc1C(=O)O 23%
Cc1cc(/C=C(/C#N)c2nc3ccccc3[nH]2)c(C)n1-c1cccc([N+](=O)[O-])c1 -7.34%
COc1cccc(N2CCN(C(=S)NCCc3ccccc3)CC2)c1 -3.71%
CCOc1ccc(S(=O)(=O)NCCCN2CCOCC2)cc1 -8.49%
Cc1ccc2c(c1)N(C(C)C(=O)NCc1ccccn1)C(=O)CO2 (stereo unspecified) -7.53%
CCc1cc2ccccc2nc1SCC(=O)Nc1cc(C)on1 4.25%
COc1cc(NC(=O)CSc2nccc(C)n2)c(C(=O)O)cc1OC 43.1%
COc1cc(NC(=O)CSc2cc(C)c3cc(C)cc(C)c3n2)c(C(=O)O)cc1OC 15.4%
COC(=O)CSc1ncnc2scc(-c3ccccc3)c12 -1.19%
COc1ccccc1NC(=O)CSc1nc2ccccc2cc1Cc1ccccc1 3.65%
COc1cc(NC(=O)CSc2ccccc2)c(C(=O)O)cc1OC 39.3%
O=C(CSc1ncnc2scc(-c3ccccc3)c12)Nc1ccc(C(=O)O)cc1 5.99%
CCc1cc2c(C)ccc(C)c2nc1SCC(=O)Nc1c[nH]c(=O)[nH]c1=O 14.5%
CCn1c(COc2ccc3c(c2)CCCC3)nnc1SCC(=O)Nc1ccc(C(=O)OC)cc1 5.55%
Cc1ccc(CNC(=O)C2CC(=O)OC23CCCC3)c(C)c1 (stereo unspecified) 6.63%
CN(C)CCNc1c2c(nc3nnnn13)CCCC2 5.48%
O=C(NN=C1CCCC1)C1COc2ccccc2O1 (stereo unspecified) 0.87%
O=C(O)C1CC(=O)N(Cc2ccc3c(c2)OCO3)C1 (stereo unspecified) -0.32%
COC(=O)[C@@]1(Cc2ccc(F)cc2)[C@H]2c3cc(C(=O)N(C)C)n(Cc4c(CO)[nH]cc(C)c4=O)c3C[C@H]2CN1C(=O)c1ccccc1 6.87%
O=c1cc(NCC2CCCO2)[nH]c(=O)n1-c1ccc(Cl)cc1 (stereo unspecified) 3.43%
C=CCNS(=O)(=O)c1nc(C)c(Cl)c(C)c1C#N 9.01%
CC(Sc1ncc(C#N)c(N)n1)C(=O)Nc1ccccc1 (stereo unspecified) 9.93%
CCc1nnc(NS(=O)(=O)c2ccc(NC(=O)COc3ccc(Cl)c(C)c3)cc2)s1 52.7%
CCc1nnc(NS(=O)(=O)c2ccc(NC(=S)NC(=O)/C=C/c3ccc(F)cc3)cc2)s1 53%
CCc1nnc(NS(=O)(=O)c2ccc(NC(=O)/C=C/c3ccccc3Cl)cc2)s1 1.04%
CCc1nnc(NS(=O)(=O)c2ccc(N/C=C\C(=O)c3ccc4ccccc4c3)cc2)s1 12.1%
CCc1nnc(NS(=O)(=O)c2ccc(NC(=S)NC(=O)/C=C/c3ccccc3)cc2)s1 23.5%
CCc1nnc(NS(=O)(=O)c2ccc(NC(=O)OC)cc2)s1 6.85%
CCc1nnc(NS(=O)(=O)c2ccc(NC(=O)c3cccc4ccccc34)cc2)s1 15%
CCc1nnc(NS(=O)(=O)c2ccc(NC(=S)NC(=O)/C=C/c3ccc(OC)cc3)cc2)s1 40.7%
Cc1ccc(Nc2nnc(SCC(=O)NCCN3C(=O)CSC3=O)s2)cc1C 54.4%
O=C(NCCc1c[nH]c2ccccc12)c1c(Cl)nc2sccn12 -3.3%
O=C(NCc1ccncc1)c1cn(-c2ccccc2)nc1-c1cccnc1 9.29%
CCOC(=O)Cc1nnc(Nc2ccc(C)cc2C)c2ccccc12 -12.3%
CC(C)CCNC(=O)C1CCC(=O)N1C(C)C (stereo unspecified) -2.71%
N#CCCN(CC(=O)O)S(=O)(=O)c1ccccc1 -11.6%
CCc1ccc(C(=O)Nc2nnn(CC)n2)cc1 10.2%
C1CCCCCC2(CCCCC1)OCC(CN1CCOCC1)O2 (stereo unspecified) 1.36%
Cc1c(C(=O)c2ccccc2)c2ccccn2c1CCc1ccccn1 5.7%
CCCCc1ccc(NC(=O)CN2NS(=O)(=O)c3ccccc3C2=O)cc1 52.6%
N#Cc1cccc(NC(=O)COC(=O)c2cccc(N3C(=O)c4ccccc4C3=O)c2)c1 8.44%
O=C(CN1NS(=O)(=O)c2ccccc2C1=O)Nc1ccccc1OC(F)F 43.5%
CC1(c2ccccc2)NC(=O)N(CC(=O)Nc2cccc(C#N)c2)C1=O (stereo unspecified) -4.04%
O=C1CSC(c2cccnc2)N1c1ccc(F)cc1 (stereo unspecified) 9.53%
CC(=O)Nc1ccc(CN2CCCC(CO)(Cc3ccccc3C)C2)cc1 (stereo unspecified) -0.77%
Nc1nc2n(n1)C(c1ccco1)CC(c1ccc(Cl)cc1)N2 (stereo unspecified) -19.4%
Cc1cccc(OC(=O)C2C(c3ccccc3)C(C(=O)O)C2c2ccccc2)c1 (stereo unspecified) 33.4%
COc1ccc(/C=C2/SC(=O)NC2=O)cc1 25.1%
Nc1c(-c2cccc(Cl)c2)cnn1-c1cccc(C(F)(F)F)c1 5.43%
C=C1C(C(=O)Nc2ccc(OCC)cc2)C1C(=O)Nc1ccc(OCC)cc1 (stereo unspecified) -7.51%
COc1ccc(OC)c(NC(=O)C2CCCC2)c1 -9.43%
CCOc1ccc(NC(=O)C2C3CCC4C(CCC32)C4(Cl)Cl)cc1 (stereo unspecified) 9.32%
COc1ccc(OC)c(NC(=O)C2CCCCC2)c1 5.19%
CC(=O)NC(=O)NC1OC(=O)C(Cl)=C1Cl (stereo unspecified) 4.19%
Cn1nc(C(=O)NCCOc2ccccc2)c2ccccc2c1=O -0.35%
CCOC(=O)CSCC(NC(=O)OC(C)(C)C)C(=O)OCC (stereo unspecified) 0.56%
CCOC(=O)C(CSCC(=O)c1ccc(Cl)cc1)NC(=O)OC(C)(C)C (stereo unspecified) 25.7%
CCN(CC)S(=O)(=O)c1ccc(N)cc1 11.4%
CCCSc1ccc(C(=O)Nc2ccc(Cl)cc2)cn1 -6.5%
COc1ccc(-n2c(C)cc(/C=C(\C#N)C(=O)NCc3ccco3)c2C)cc1 -8.8%
Cc1cc(/C=C(\C#N)C(=O)NCc2ccco2)c(C)n1-c1cccnc1 20.4%
